# JMJD2A Tudor inh: inhibitors of human JMJD2A Tudor domain. AlphaScreen JMJD2A-Tudor / H3K4me3 peptide binding. Potency, µM (top dose mostly 114 µM), usual class: inhibitors. 4.4% of 390,000 active; also: nearly all actives have a fitted effect of over 50% in size
# Target sequence (O75164 whole entry, looked up, the tested form may be a part): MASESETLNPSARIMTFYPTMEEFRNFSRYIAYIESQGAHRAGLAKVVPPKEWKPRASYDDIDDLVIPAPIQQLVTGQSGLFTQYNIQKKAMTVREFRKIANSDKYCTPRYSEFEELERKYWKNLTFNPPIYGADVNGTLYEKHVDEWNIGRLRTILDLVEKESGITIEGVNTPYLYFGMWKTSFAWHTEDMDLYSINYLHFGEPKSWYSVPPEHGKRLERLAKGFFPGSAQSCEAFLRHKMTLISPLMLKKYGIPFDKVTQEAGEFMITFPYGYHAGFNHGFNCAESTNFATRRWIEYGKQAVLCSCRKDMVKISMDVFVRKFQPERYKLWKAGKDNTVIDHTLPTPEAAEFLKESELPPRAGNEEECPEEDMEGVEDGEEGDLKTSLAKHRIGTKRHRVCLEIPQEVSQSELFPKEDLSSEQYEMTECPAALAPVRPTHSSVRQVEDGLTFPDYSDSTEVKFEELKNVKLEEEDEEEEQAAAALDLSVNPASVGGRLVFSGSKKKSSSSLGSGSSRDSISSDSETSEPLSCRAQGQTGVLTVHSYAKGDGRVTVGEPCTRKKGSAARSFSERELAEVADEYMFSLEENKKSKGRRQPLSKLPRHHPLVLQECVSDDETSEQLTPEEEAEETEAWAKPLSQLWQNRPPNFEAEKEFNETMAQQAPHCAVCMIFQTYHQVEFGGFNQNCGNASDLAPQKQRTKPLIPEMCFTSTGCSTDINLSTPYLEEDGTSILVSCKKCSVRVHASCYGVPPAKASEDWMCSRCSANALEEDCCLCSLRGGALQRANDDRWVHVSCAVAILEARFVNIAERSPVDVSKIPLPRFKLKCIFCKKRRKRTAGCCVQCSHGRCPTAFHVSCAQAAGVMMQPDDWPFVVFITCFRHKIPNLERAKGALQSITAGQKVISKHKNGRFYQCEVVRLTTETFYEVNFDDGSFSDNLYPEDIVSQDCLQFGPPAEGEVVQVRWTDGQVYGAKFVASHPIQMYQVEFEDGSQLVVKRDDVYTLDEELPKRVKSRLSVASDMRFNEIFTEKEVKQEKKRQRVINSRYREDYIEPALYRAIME
# HP1b chromo inh: inhibitors of HP1-beta chromodomain binding to methylated histone tails; P83916; AlphaScreen HP1-beta / biotin-H3K9me3 peptide binding; Potency, µM (doses to about 114 µM), hits mostly inhibitors; 0.56% of 390,000 active; AID 540317; also: nearly all actives have a fitted effect of over 70% in size
#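 Compound inhibition of the preformed complex between 50 nM HP1-beta and 50 nM biotinylated H3K9me3 peptide was read by AlphaScreen. Buffer was PBS pH 7.4 with 0.01% Tween-20. Incubations ran 30 min at room temperature, with 10 ug/mL donor/acceptor beads.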
# G9a block: inhibitors of human histone lysine methyltransferase G9a | G9a H3K9 monomethylation, AlphaScreen, 2 h | 8.8% of 350,000 active | Potency, µM (doses to about 102 µM), most hits filed as inhibitors | Q96KQ7 | AID 504332; also: nearly all actives have a fitted effect of over 75% in size
#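 Readings reflect AlphaScreen signal from monomethyl-H3K9 antibody detection. HMT at 20 nM; substrate b-H3K9 500 nM; cofactor SAM 20 uM; 2 h RT reaction; compounds tested as titrations in qHTS with 15 min preincubation.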
# GLS inh: inhibitors of human glutaminase (GLS); O94925; GLS enzymatic activity, qHTS titration; Potency, µM (highest dose often 45.5 µM), most hits filed as inhibitors; 0.21% of 410,000 active
#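 Two-point fluorescence kinetic (t0, 30 min RT) for hKGA; glutamate detected via glutamate oxidase–HRP–Amplex Red. Substrate: 1 mM L-glutamine solution; buffer 45 mM KH2PO4, pH 8.2.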
# BAZ2B block: inhibitors of human BAZ2B bromodomain | Q9UIF8 | AlphaScreen BAZ2B-H3K14Ac peptide displacement | Potency, µM (top dose mostly 114 µM), usual class: inhibitors | 4.4% of 360,000 active | AID 504333; also: nearly all actives have a fitted effect of over 60% in size
#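 Complex of BAZ2B and biotin-H3K14Ac (50 nM apiece) forms over 30 min at RT, then faces library compounds up to 110 uM for another 30 min; AlphaScreen beads added, 20 min dark incubation, luminescence read.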
# Numbers stand for hits; 0 = inactive; ? = inconclusive; - = no result given; ! = a repeat was not active; [ ] = dose if it differs, or a comment. Shown are actives, neighbours in structure and some others; about 10% of the full set was active somewhere. Calls follow the shape of the dose curve; as a rule, active = well fitted curve in the direction sought with a large enough effect; inconclusive = small, poorly fitted or top-dose-only effect, or another doubt; inactive = no such curve, though single readings can be large; an effect the other way counts as inactive or inconclusive.
SMILES,JMJD2A Tudor inh,HP1b chromo inh,G9a block,GLS inh,BAZ2B block
CC(CNC(=O)COc1ccccc1)OC(=O)Nc1ccc(Cl)c(Cl)c1 (configuration not stated),0,0,0,0,0
Cc1ccc2nc(-c3ccc(NC(=O)COCC(=O)O)cc3)sc2c1,0,0,50µM,0,0
CN(C)c1ccc(/C=N/N2C(=O)c3ccccc3C2=O)cc1,0,0,0,0,0
O=[N+]([O-])/C(C(Cl)=C(Cl)Cl)=C(/NC1CC1)Sc1ccccc1,?,0,40µM,0,0
COc1ccc(N2CCN(C3CCCN(Cc4ccc(F)cc4Cl)C3)CC2)cc1 (configuration not stated),?,0,70.8µM,0,?
COc1cccc(-c2nc3n(n2)C(c2cccs2)C(C(=O)Nc2cccnc2)=C(C)N3)c1 (configuration not stated),0,0,0,0,0
COc1ccccc1NC(C)=[N+](C)CCNS(=O)(=O)c1ccc(Cl)cc1,?,?,?,0,25µM
Cn1c(=O)c2ccccc2n(CC(=O)NC2CCCC2)c1=O,0,0,0,0,0
COc1ccc(CCN2C(=O)CC(NNc3ccc([N+](=O)[O-])cc3)C2=O)cc1OC (configuration not stated),0,0,14.1µM,0,0
CCOc1cc(CNCCc2c[nH]c3ccccc23)cc(Cl)c1OCC(N)=O,0,0,-,0,?
COc1ccc(OCc2nnc(SCC(=O)N(C)Cc3ccccc3)n2N)cc1,?,?,7.1µM,0,-
Cc1ccc2nc(NCc3ccccc3Cl)c3nnnn3c2c1,0,0,0,0,0
Cc1ccccc1N1OC2C(=O)N(c3ccc(F)cc3)C(=O)C2C1c1ccccn1 (configuration not stated),0,0,0[12.7 µM],0,0
CN(C(=O)c1ccc2c(c1)OCO2)C1(C(=O)NC2CCCCC2)CCCCC1,0,0,0,0,0
Cc1cnc(NC(=O)CSc2ncc(-c3ccccc3)n2Cc2ccco2)s1,?,0,?,0,22.4µM
COc1ccc(-c2ccc(N(C)C)cc2)cc1C1C2C=CCC(C)C2C(=O)N1Cc1ccccc1 (configuration not stated),7.1µM,0,-,-,-
CCOC(=O)c1nc(S(C)(=O)=O)ncc1Cl,0,0,?,0,0
Cn1c(O)c(C2=c3ccccc3=NC2=O)[nH]c1=S,0,0,0,0,?
CCN1CCN(S(=O)(=O)c2ccc(OC)c(NC(=O)c3ccccc3F)c2)CC1,0,0,0[0.501 µM],0,0
CC(=O)NC(c1ccc(Cl)cc1Cl)c1ccc2cccnc2c1O (configuration not stated),28µM,0,-,0,28µM
Cc1ccc(CNC(=O)c2ccccc2N(C)S(C)(=O)=O)cc1,0,0,40µM,0,0
CCOC(=O)N1CCc2c(sc(N)c2C#N)C1,0,0,20µM,0,0
CCOc1ccccc1NC(=O)Nc1ccc2c(c1)CCC2,0,0,0,0,0
C/C(=N/NC(=O)c1ccco1)c1cccc(NC(=O)c2ccc(C)o2)c1,0,0,-,0,0
COc1ccc(/C=C2\SC(=S)N(C(Cc3ccccc3)C(=O)O)C2=O)cc1 (configuration not stated),?,?,25µM,0,40µM
SMILES,JMJD2A Tudor inh,HP1b chromo inh,G9a block,GLS inh,BAZ2B block
Cc1ccc(-n2c(O)c(C=NCc3ccccn3)c3ccccc3c2=O)cc1,0,0,0,0,56µM
CC(C(=O)Nc1ccc2c(c1)OCO2)N1CCC(N2CCCCC2)CC1 (configuration not stated),25µM,0,?,0,50µM
COc1ccc(C(=O)Nc2ccc(CN3CCOCC3)cc2)cc1Br,0,0,0,0,0
CCC1Nc2ccccc2-c2nnc(SC)nc2O1 (configuration not stated),0,0,?,0,0
O=S(=O)(NCC(c1ccco1)N1CCc2ccccc21)c1ccccc1 (configuration not stated),?,?,44.7µM,?,39.8µM
Cc1ccc(NC(=O)n2ncc3c(C)cccc32)c(C)c1,0,0,0,0,0
O=C(CCC(=O)Nc1ccccc1)N/N=C/c1ccncc1,0[11.4 µM],0,0,0,0
Cn1c(SCC(=O)N2CCc3ccccc32)nc2cccnc21,0[11.4 µM],0,0,0,0
CC1=NN(C(=O)c2ccccc2)C(O)(c2ccc(Br)cc2)C1 (configuration not stated),0,0,0,0,?
COc1ccc(NC(=O)CSc2nnc(CNC(=O)COc3ccc(Cl)cc3)o2)c(OC)c1,0,0,0,0,0
Cc1ccc(C(=O)Nc2ccc(O)cc2C(=O)O)cc1,?,0,0,0,0
COc1ccc(OCC(O)COc2ccc(OC)cc2)cc1,0,0,0,0,0
CC(=O)N1CCc2ccc(C(=O)CN3CCN(c4cccc(C)c4C)CC3)cc21,-,-,?,-,0
COc1ccc(N2CCN(S(=O)(=O)c3cc(C)ccc3OC)CC2)cc1,?,?,?,0,45µM
COc1ccc(C(=O)Oc2ccc(/C=N/Nc3ccc(Cl)c(C(=O)O)c3)cc2OC)cc1,?,0,35.5µM,0,50.1µM
Cc1cc(C)n(/N=C/c2c[nH]c3ccccc23)c(=O)c1,0,0,0,0,0
CCC(C)c1ccccc1OCCCCN1CCCC1 (configuration not stated),3.16µM,0,?,0,?
COc1ccc(C(=O)N2CCN(Cc3ccccc3[N+](=O)[O-])CC2)cc1,22.4µM,?,15.8µM,0,50.1µM
O=C1C(O)=C(O)C(=O)C(O)=C1O,-,-,6.31µM!,20µM,-
Cc1ccc(-n2c(SCC(=O)Nc3ccc4c(c3)OCO4)nnc2-c2cccs2)cc1,56µM,0,?,0,0
CC(C(=O)Nc1ccc2[nH]c(=O)[nH]c2c1)N1CCN(Cc2ccc3c(c2)OCO3)CC1 (configuration not stated),0,0,0[12.7 µM],0,0
COc1ccc(CNC(=O)c2ccc(-c3nc(CS(=O)c4ccc(C)cc4)c(C)o3)cc2)cc1 (configuration not stated),0,0,?,0,0
CCN(CC)CCN(C(=O)c1ccc(S(=O)(=O)N2CCCCC2)cc1)c1nc2cc3c(cc2s1)OCO3,?,0,50µM,0,?
CS(=O)(=O)c1nc(-c2ccccc2)c(-c2ccccc2)[nH]1,0,0,45µM,0,?
CCc1cccc(NC(=O)CCCN2C(=O)NC(C)(C)C2=O)c1,0,0,0[12.7 µM],0,0
CSc1nc2ccccc2n1CC(=O)Nc1ccccc1,0,0,0,0,0
COCCSc1nnc(NC(=O)C2CCCO2)s1 (configuration not stated),0,0,0,0,0
C=C(C)C(=O)Nc1cccc(C2=NOC3(C2)C[C@@H](C(N)=O)N(C(=O)C2(C)CC2)C3)c1 (some centres not stated),2.2µM,2.5µM,?,28µM,1.6µM
Cc1cc(C(=O)N/N=C/c2cccc([N+](=O)[O-])c2O)n[nH]1,50µM,0,0,0,32µM
